From PubChem
TDP1 cell CPT: qHTS for Inhibitors of human tyrosyl-DNA phosphodiesterase 1 (TDP1): qHTS in cells in presence of CPT | AID 686979, 2013 | chicken DT40 Tdp1-/-;hTDP1 cells + 20 nM CPT, ATP luminescence, 48 h | Potency, µM (top dose mostly 46.2 µM), inactives show top-dose activity change, negative = growth inhibition, most hits filed as inhibitors | 420,000 compounds, 12% hits; further: potency means the concentration at half of the fitted maximal effect; on the % scale 0 is the no-effect control and ±100 the full control effect; nearly all actives have a fitted effect of over 55% in size
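Chicken DT40 Tdp1-/- cells stably complemented with human TDP1 were seeded at 400 cells/well in medium containing 20 nM camptothecin, exposed to pin-transferred compounds, and grown at 37 °C for at least 48 hr. Viability was read as ATP luminescence.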
S-ASM inh: Inhibitors of Secretory Acid Sphingomyelinase (S-ASM): qHTS | Sphingomyelin phosphodiesterase (Homo sapiens), P17405 | placental ASM, HMU-PC fluorogenic substrate, 60 min | Potency, µM (top dose mostly 57.5 µM), without a hit: at the top dose activity change, negative = inhibition, hits mostly inhibitors | 340,000 compounds, 0.006% hits | AID 504937, 2011; further: potency means the concentration at half of the fitted maximal effect
Target sequence (P17405 47-631 limits assumed): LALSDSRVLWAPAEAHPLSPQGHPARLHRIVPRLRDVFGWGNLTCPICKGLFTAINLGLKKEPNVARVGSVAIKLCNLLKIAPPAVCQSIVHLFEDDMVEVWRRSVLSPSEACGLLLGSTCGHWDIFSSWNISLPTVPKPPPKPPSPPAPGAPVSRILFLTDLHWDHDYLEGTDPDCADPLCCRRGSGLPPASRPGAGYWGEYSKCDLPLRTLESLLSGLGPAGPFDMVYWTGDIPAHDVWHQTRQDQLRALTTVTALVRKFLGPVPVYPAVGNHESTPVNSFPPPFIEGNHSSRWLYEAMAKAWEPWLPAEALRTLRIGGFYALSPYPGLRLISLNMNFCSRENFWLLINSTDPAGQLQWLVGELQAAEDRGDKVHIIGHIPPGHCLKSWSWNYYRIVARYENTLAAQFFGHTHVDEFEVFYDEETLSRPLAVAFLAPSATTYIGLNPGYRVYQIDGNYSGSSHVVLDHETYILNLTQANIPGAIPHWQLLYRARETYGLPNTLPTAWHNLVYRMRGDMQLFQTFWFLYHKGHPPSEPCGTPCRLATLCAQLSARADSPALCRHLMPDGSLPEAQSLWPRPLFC
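HMU-PC0 cleavage (9 uM final) by human placental ASM, 60 min at 37 °C following 10 min compound exposure at RT; stopped at pH 10, fluorescence Ex 386/Em 447 nm.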
IL-1B inflam inh: qHTS for Inhibitors of Inflammasome Signaling: IL-1-beta AlphaLISA Primary Screen | activity change, % at 57.5 µM | AID 743279, 2014 | 360,000 compounds, 4.7% hits | THP-1 LPS/ATP IL-1B secretion, AlphaLISA, 16 h; hits give low values; in the data active means activity change below about -50%; inconclusive means mostly about -30% to -49%; further: on the % scale 0 is the no-effect control and ±100 the full control effect
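THP-1 cells pretreated 1 hr with compounds (up to 57.5 uM final), then stimulated with LPS (250 ng/mL final) plus ATP (1.25 mM final); secreted IL-1B measured by AlphaLISA after 16 hr, decreased signal indicating inhibition.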
TGFb inhibitor: qHTS for Inhibitors of TGF-b. HepG2 CAGA-GFP TGF-b/SMAD3 reporter, GFP fluorescence, 18 h; TGF-beta stimulated, 500 pg/mL final. Potency, µM (doses to about 46.1 µM), without a hit: at the top dose activity, negative = inhibition, usual class: inhibitors. 410,000 compounds, 1.2% hits. AID 588855, 2011; further: potency means the concentration at half of the fitted maximal effect; on the % scale 0 is the no-effect control and ±100 the full control effect; nearly all actives have a fitted effect of over 65% in size
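HEPG2 CAGA-GFP reporter cells (1000/well, DMEM with 1% FBS) received compounds, then recombinant TGF-beta at 500 pg/mL final for 18 hours at 37 degrees C. Per-cell GFP summed per well was normalised to unstimulated and stimulated DMSO controls before curve fitting.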
TDP1 cell noCPT: qHTS for Inhibitors of human tyrosyl-DNA phosphodiesterase 1 (TDP1): qHTS in cells in absence of CPT; DT40 Tdp1-/- hTDP1 cells, no CPT, ATP luminescence, 48 h; Potency, µM (series often up to 46.2 µM), for inactives: top-dose activity change, negative = growth inhibition, hits mostly inhibitors; 420,000 compounds, 15% hits; AID 686978, 2013; further: potency means the concentration at half of the fitted maximal effect; on the % scale 0 is the no-effect control and ±100 the full control effect; nearly all actives have a fitted effect of over 55% in size
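Luminescent ATP content (CellTiter-Glo) served as the growth readout. Knockout chicken DT40 cells expressing human TDP1 were exposed to compounds without camptothecin for a minimum 48 hr at 37 °C.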
HepG2 viability: qHTS for Inhibitors of TGF-b: Cytotox Counterscreen | HepG2 CAGA-GFP viability, ATP luminescence, 18 h | AID 588856, 2011 | 410,000 compounds, 0.76% hits | Potency, µM (titrated, usually from 46.1 µM), without a hit: at the highest dose activity change, negative = cytotoxicity, hits mostly cytotoxic; further: potency means the concentration at half of the fitted maximal effect
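CellTiter-Glo luminescence gave cytotoxicity after 18 hours at 37 degrees C. The cells were HepG2 CAGA-GFP in 1% FBS DMEM, stimulated with 500 pg/mL TGF-beta after compound addition. %Activity was normalised to no-cell wells (complete cell-killing) and DMSO (no toxicity), and curves were fitted and classified.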
Numbers without * were called inactive; i = inactive; ? = inconclusive; · = no result given. This is a sample that favours compounds with a hit; in the whole collection about 19% have one here. Unless noted, the call rests on the fitted dose curve; in most records, active means well fitted curve in the direction sought with a large enough effect; inconclusive means small, poorly fitted or top-dose-only effect, or another doubt; inactive means no such curve, though single readings can be large; an effect the other way counts as inactive or inconclusive.

SMILES	TDP1 cell CPT	S-ASM inh	IL-1B inflam inh	TGFb inhibitor	TDP1 cell noCPT	HepG2 viability
Cc1cccc(S(=O)(=O)c2cn(C)c3cc(N4CCCCCC4)c(F)cc3c2=O)c1	6.3%	·	·	-13.2%	-10.7%	-12.2%
CO[C@H]1[C@H](NC(=O)c2ccsc2)c2ccccc2C12CCN(Cc1c(O)ccc3ccccc13)CC2	-28.7%	·	·	·	-26.0%	·
COc1ccc([C@H]2CC(=O)C=C(C#CC(C)(C)C)C2)cc1	?	-5.9%	-20.6	-16.0%	?	-16.0%
Cc1ccccc1-n1c(SCC(=O)Nc2ccccc2)nc2nc3c(cc2c1=O)CCCC3	?	-13.4%	-5.4	?	16.4µM*	2.2%
Cc1ccc(CN2CCN(Cc3ccc(-n4cccn4)cc3C)CC2CCO)cc1 (configuration not stated)	?	-2.0%	-8.2	-18.1%	?	-6.8%
CCCOc1cccc(-c2nnc(NC(=O)c3ccco3)s2)c1	?	8.2%	10.5	?	20.6µM*	-69.6%
COc1ccc(/C=N/Nc2ncnc3sc(C)c(C)c23)cc1	2.91µM*	-1.9%	-16.4	?	4.11µM*	-39.2%
Cc1ccc(OCCCCCCN2CCNCC2)cc1	18.4µM*	3.8%	-89.7*	-23.9%	20.6µM*	-19.4%
O=C(c1ccc2c(c1)N(Cc1cccc(Cl)c1)C(=O)c1ccccc1S2(=O)=O)N1CCN(c2ccccn2)CC1	?	-1.3%	-1.6	-25.3%	13µM*	-15.0%
CC(/C=N/NC(=O)c1cc(-c2ccc(Cl)cc2)nc2ccccc12)=C\c1ccco1	2.91µM*	-9.7%	2.7	?	3.26µM*	7.5%
Cc1nn(-c2ccccc2)c(-c2ccccc2[N+](=O)[O-])c1C(=O)O	-0.8%	-0.8%	11.4	0.0%	-3.3%	-158.3%
COc1ccc(/C=N/Nc2cc(C)nc3ccc(OC)cc23)c(OC)c1	11.6µM*	i	-103.9*	10µM*	5.8µM*	-107.2%
CCN(CC)C(=O)C(C)N(C#N)c1nc(Cl)nc(N(C)C)n1 (configuration not stated)	3.3%	1.8%	-98.0*	-5.8%	10.3%	2.4%
O=C(NC(=S)Nc1ccc(CN2CCOCC2)cc1)c1ccc(-c2cccc(Cl)c2)o1	16.4µM*	-17.5%	?	?	7.31µM*	-12.9%
Cc1cc(OCc2cc(C(=O)NC(C)c3c(C)nn(C)c3C)no2)cc(C)c1Cl (configuration not stated)	?	0.6%	-28.5	11.2µM*	?	-31.6%
O=C(Cc1ccccc1)NCC(=O)N1CCCC1	0.6%	-0.2%	0.3	-10.2%	-2.4%	2.3%
COc1ccc(/C=C/C(=O)c2cc(Cl)cc(Cl)c2O)c(OC)c1	-10.1%	-7.5%	-13.5	2.1%	?	9.5%
O=C(O)c1ccc(S(=O)(=O)NCc2ccc3c(c2)OCO3)cc1	-9.6%	5.2%	-8.0	-6.5%	-10.4%	-4.7%
COc1ccc(NC(=O)CSc2ccccc2)c(OC)c1	5.2%	0.2%	11.5	7.2%	?	-1.1%
Cc1cc(-c2c(C)[nH]n(-c3ccccc3)c2=O)n(-c2ccccc2)n1	-21.5%	-0.8%	5.8	-5.6%	1.0%	11.1%
CC1CCN(CC(=O)Nc2sc3c(c2C#N)CCC3)CC1	-3.7%	0.2%	-17.7	11.0%	-12.9%	3.2%
CCCCNS(=O)(=O)c1ccc2nc(SCC(=O)Nc3sccc3C#N)[nH]c2c1	23.1µM*	-6.0%	7.9	?	?	-32.3%
CCCn1c(C2CC(=O)N(c3cc(OC)ccc3OC)C2)nc2ccccc21 (configuration not stated)	20.6µM*	3.8%	-5.8	-0.1%	?	-13.2%
CSc1nc(N)nc2c1ncn2CC(=O)NCc1ccc2c(c1)OCO2	16.4µM*	-2.0%	29.8	-23.3%	8.2µM*	-12.7%
CCOc1ccc(C(=O)N2CCN(Cc3cc(=O)n4nc(-c5cccc(OC)c5)sc4n3)CC2)cc1	?	·	·	-16.5%	20.6µM*	7.8%
SMILES	TDP1 cell CPT	S-ASM inh	IL-1B inflam inh	TGFb inhibitor	TDP1 cell noCPT	HepG2 viability
Cc1cccc(CN2[C@H](CO)C=CS2(=O)=O)c1	6.6%	·	-25.4	1.4%	26.8%	1.5%
CC(C)c1ccc(S(=O)(=O)c2nnn3c2nc(NCc2cccs2)c2sccc23)cc1	6.6%	·	·	?	-23.1%	-3.7%
Cc1cc(-n2c(C)cc(C(=O)CSc3nncn3C)c2C)no1	?	0.1%	20.0	2.3%	?	7.2%
C=CCNc1oc(C2CCCC2)nc1C#N	·	0.5%	·	-7.1%	·	-15.0%
CCOC(=O)CCCCC(=O)c1[nH]c(=O)[nH]c1CN1CCOCC1	7.0%	-0.5%	-74.3*	-0.3%	2.4%	1.5%
Cc1ccc2c(c1)[C@H]1[C@H](CO2)[C@H](c2ccccc2)[C@]2(C)C(=O)Nc3ccc(F)cc3C(=O)N12	20.6µM*	-16.0%	-61.3*	-20.4%	20.6µM*	-27.3%
C[C@H](NC(=O)c1ccccc1F)C(=O)N1CCC2(CC1)NCCc1[nH]cnc12	-1.1%	3.9%	5.5	-5.5%	20.5%	0.6%
CCOc1ccccc1CNCc1cccn1-c1nnc(N2CCN(c3ccccc3)CC2)s1	5.8µM*	·	·	?	3.26µM*	-82.7%
COc1ccc(C(=O)NCc2ccc3c(c2)CCN3C(=O)c2ccc(Cl)cc2)c(OC)c1	18.4µM*	·	·	?	18.4µM*	-23.4%
CC(NC(=O)/C=C/c1cnc2ccccc2n1)C12CC3CC(CC(C3)C1)C2 (configuration not stated)	?	-6.6%	-12.9	?	18.4µM*	-2.5%
O=c1c(-c2ccccc2)n[nH]c2ccccc12	-5.9%	-0.8%	1.7	?	?	-0.2%
COc1ccc(CCNC(=O)/C=C/c2ccc(OC)c(S(=O)(=O)N3CCOCC3)c2)cc1	?	3.2%	11.9	1.8%	5.8µM*	-46.6%
CC(C)(C)NC(=O)CCc1nnc(Cc2c[nH]c3ccccc23)o1	?	-1.9%	22.7	-1.6%	0.7%	-9.7%
COc1ccc(-c2coc3c(C(=O)NCc4ccc(OC)c(OC)c4)cccc23)c(C)c1	8.2µM*	·	-20.6	-13.2%	6.51µM*	-7.2%
NC1=NC(=O)/C(=C/c2cn(CCC(=O)O)nc2-c2ccc(Cl)cc2)S1	-16.7%	2.8%	0.0	-9.0%	-21.7%	-7.7%
